Reference: PubChem BioAssay (NCI)
The panel holds about 83,000 compounds, 20% with a hit somewhere; the sample as a whole holds those more often.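 For each line, cells grew in 96-well plates with the test compound present at a single concentration for 48 hours.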 Values without a mark were called inactive. The source made the active and inactive calls. How the source made its calls: active means growth percent below 10; inactive means the rest.

Experiments:
Assay in all cases: NCI-60 one-dose screen, 48 h (100 = growth as untreated, 0 = no growth, -100 = all killed)
Conditions in all cases: 10 µM unless noted
[1] = system: DU-145 prostate
[2] = system: K-562 leukemia
[3] = system: MALME-3M melanoma
[4] = system: MDA-MB-231 breast
[5] = system: RXF 393 renal
[6] = system: SF-268 CNS
[7] = system: SF-295 CNS
[8] = system: SF-539 CNS
[9] = system: UACC-257 melanoma
[10] = system: M14 melanoma

Molecule `CC1(O)CC(c2nc(-c3ccc4ccc(-c5ccccc5)nc4c3)c3c(N)nccn23)C1` (configuration not stated) has a growth [1] of 34.1%, a growth [2] of 36.9% and a growth [3] of 30.4%. For the same molecule, the growth [4] was 28.7%, the growth [5] was 2.73% (active) and the growth [6] was 44.1%. The growth [7] was 46.7%, the growth [8] was -2.47% (active) and the growth [9] was 25.7%. The growth [10] was 42.5%.
For `COc1ccc(C(=O)c2cc(OC)c(OC)c(OC)c2)cc1/C=C/C(=O)c1ccc(F)cc1`, the growth [1] was 85.5%, the growth [2] was 9.61% (active) and the growth [3] was 65.6%. For the same molecule, the growth [4] was 68.4%, the growth [5] was 88.3% and the growth [6] was 77%. For the same molecule, the growth [7] was 84.3%, the growth [8] was 51.8% and the growth [9] was 86.6%. For the same molecule, the growth [10] was 72.5%.
`CCN(CCO)CCCOc1ccc2c(Nc3cc(CC(=O)Nc4cccc(F)c4)[nH]n3)ncnc2c1` was tested, and the growth [1] was 56.6%, the growth [2] was 32% and the growth [3] was -17.5% (active). The growth [4] was 39.4%, the growth [5] was 86.1% and the growth [6] was 56.2%. The growth [7] was 65.4%, the growth [8] was 25.8% and the growth [9] was -23.2% (active). For the same molecule, the growth [10] was 4.94% (active).
For `O=C(Cn1cncn1)Nc1ccc(-c2nc3ccccc3s2)cc1`, the growth [1] was 94.5%, the growth [2] was 85.8% and the growth [3] was 100%. The growth [4] was 96.5%, the growth [5] was 125% and the growth [6] was 97.1%. For the same molecule, the growth [7] was 91.9%, the growth [8] was 108% and the growth [9] was 102%. The growth [10] was 111%.
For `C[C@@H](Oc1cc(-c2cnn(C3CCNCC3)c2)cnc1N)c1c(Cl)ccc(F)c1Cl`, the growth [1] was -0.0589% (active), the growth [2] was -38.7% (active) and the growth [3] was -88.2% (active). For the same molecule, the growth [4] was -58.6% (active), the growth [5] was -87.3% (active) and the growth [6] was 1.66% (active). For the same molecule, the growth [7] was -72.1% (active), the growth [8] was -95.5% (active) and the growth [9] was -83.3% (active). For the same molecule, the growth [10] was -77.2% (active).
`CC(=O)c1cnc2ccc(-c3cc(Cl)c(O)c(Cl)c3)nc2c1NC1CCC(CN(C)C)CC1` (configuration not stated) was tested, and the growth [1] was -5.67% [2.5 µM] (active), the growth [2] was 6.35% [2.5 µM] (active) and the growth [3] was -75.7% [2.5 µM] (active). The growth [4] was -7.07% [2.5 µM] (active), the growth [5] was -75.1% [2.5 µM] (active) and the growth [6] was -24.1% [2.5 µM] (active). The growth [7] was -19.2% [2.5 µM] (active), the growth [8] was -89% [2.5 µM] (active) and the growth [9] was -26.4% [2.5 µM] (active). The growth [10] was -58.4% [2.5 µM] (active).
With `Cc1cnc(Nc2ccc(OCCN3CCCC3)cc2)nc1Nc1cccc(S(=O)(=O)NC(C)(C)C)c1` the growth [1] was 17.6%, the growth [2] was 1.89% (active) and the growth [3] was -34.1% (active). The growth [4] was 6.69% (active), the growth [5] was -86.7% (active) and the growth [6] was -10.9% (active). The growth [7] was 15.5%, the growth [8] was -83.2% (active) and the growth [9] was -78.9% (active). For the same molecule, the growth [10] was -48% (active).
For `COc1ccc(Cl)c(Nc2nc3ccccc3nc2NS(=O)(=O)c2cccc(NC(=O)C(C)(C)N)c2)c1`, the growth [1] was 62.4%, the growth [2] was 63.3% and the growth [3] was 69.5%. For the same molecule, the growth [4] was 68.3%, the growth [5] was -10.2% (active) and the growth [6] was 49.8%. The growth [7] was 12.2%, the growth [8] was 13.7% and the growth [9] was 56.9%. The growth [10] was 51.7%.
In the case of `O=S1(=O)OC(c2cc(Cl)c(O)c(Br)c2)(c2cc(Cl)c(O)c(Br)c2)c2ccccc21`, the growth [1] was 114%, the growth [2] was 109% and the growth [3] was 115%. It also gave a growth [4] of 94.8%, a growth [5] of 109% and a growth [6] of 106%. The growth [7] was 127%, the growth [8] was 94.6% and the growth [9] was 95.4%. The growth [10] was 99.4%.
`COCCOc1cnc2ccn([C@H](C)c3nnc4c(F)cc(-c5cnn(C)c5)cn34)c(=O)c2c1` was tested, and the growth [1] was 91.2%, the growth [2] was 96.8% and the growth [3] was 9.06% (active). It also gave a growth [4] of 63.9%, a growth [5] of 81.2% and a growth [6] of 85.9%. The growth [7] was 67.4%, the growth [8] was 99.1% and the growth [9] was 69.1%. It also gave a growth [10] of 91.6%.
With `CC(C)=CCc1cc2c(cc1O)C1=C(C(=O)C3=C(NCCS3(=O)=O)C1=O)C(C=C(C)C)O2` (configuration not stated) the growth [1] was 41.2%, the growth [2] was 8.83% (active) and the growth [3] was -42.9% (active). The growth [4] was 12.1%, the growth [5] was 57.2% and the growth [6] was 0.726% (active). The growth [7] was 91.7%, the growth [8] was 20% and the growth [10] was 3.7% (active).
With `Cc1ccc(Nc2nccc(N(C)c3ccc4c(C)n(C)nc4c3)n2)cc1S(N)(=O)=O` the growth [1] was 39.4%, the growth [2] was 7.01% (active) and the growth [3] was 2.35% (active). The growth [4] was -2.02% (active), the growth [5] was -37.5% (active) and the growth [6] was 45.4%. For the same molecule, the growth [7] was 31.1%, the growth [8] was -45.2% (active) and the growth [9] was -6.96% (active). For the same molecule, the growth [10] was -3.62% (active).
For `Cn1nccc1Nc1nccc(-c2ccn([C@H](CO)c3ccc(Cl)c(F)c3)c(=O)c2)n1`, the growth [1] was 93.5%, the growth [2] was 84.2% and the growth [3] was 0.796% (active). It also gave a growth [4] of 90.8%, a growth [5] of 108% and a growth [6] of 96.4%. For the same molecule, the growth [7] was 98.3%, the growth [8] was 104% and the growth [9] was 1.1% (active). It also gave a growth [10] of 24.3%.
Work on `Cn1cc(-c2ccc(F)c(C(F)(F)F)c2)nc1C1CCN(c2ncnc3[nH]ncc23)CC1` yielded a growth [1] of 77.3%, a growth [2] of 77.8% and a growth [3] of 76.5%. It also gave a growth [4] of 72.5%, a growth [5] of 56.7% and a growth [6] of 44.7%. For the same molecule, the growth [7] was 70.8%, the growth [8] was 51.5% and the growth [9] was 74.3%. It also gave a growth [10] of 83.4%.
With `O=C(Cc1ccc(/C=C/C(=O)c2ncc[nH]2)cc1)Nc1ccc(Br)cc1` the growth [1] was 19.9%, the growth [2] was 1.86% (active) and the growth [3] was 74.4%. For the same molecule, the growth [4] was 10%, the growth [5] was 19.4% and the growth [6] was 22.2%. For the same molecule, the growth [7] was 26.9%, the growth [8] was -51.1% (active) and the growth [9] was 69.8%. For the same molecule, the growth [10] was 31.4%.
In the case of `Cn1c(Nc2ccc(C(F)(F)F)cc2)nc2cc(Oc3ccnc(-c4ncc(C(F)(F)F)[nH]4)c3)ccc21`, the growth [1] was 60.4%, the growth [2] was 61.8% and the growth [3] was -11.7% (active). For the same molecule, the growth [4] was 51.7%, the growth [5] was 7.28% (active) and the growth [6] was 46.1%. The growth [7] was 54.1%, the growth [8] was 21.2% and the growth [9] was 11.9%. The growth [10] was 15.7%.
Molecule `N#Cc1cc2[nH]c3ccc(OC(F)(F)F)cc3c2oc1=O` has a growth [1] of 99.4%, a growth [2] of 28.8% and a growth [3] of 79.6%. The growth [4] was 84.6%, the growth [5] was 76.8% and the growth [6] was 75.5%. The growth [7] was 80.3%, the growth [8] was 90% and the growth [10] was 68.4%.
In the case of `COC(=O)[C@H](Cc1ccccc1)NC(=O)[C@@H](OC)[C@@H]1Cc2cc3cc(OC4CC(OC5CC(O)C(O)C(C)O5)C(O)C(C)O4)c(C)c(O)c3c(O)c2C(=O)[C@H]1OC1CC(OC2CC(OC3CC(C)(O)C(O)C(C)O3)C(O)C(C)O2)C(O)C(C)O1` (some centres not stated), the growth [1] was 11.8%, the growth [2] was 5.63% (active) and the growth [3] was -54.8% (active). The growth [4] was -8.99% (active), the growth [5] was -75% (active) and the growth [6] was -2% (active). The growth [7] was -9.46% (active), the growth [8] was -35.7% (active) and the growth [9] was -16.2% (active). The growth [10] was -60.8% (active).
Work on `Cc1cc2c(-c3nc4ccccn4c3Nc3cccc4ccccc34)c(O)c(O)cc2c(O)c1-c1c(C)cc2c(-c3nc4ccccn4c3Nc3cccc4ccccc34)c(O)c(O)cc2c1O` yielded a growth [1] of 31.4%, a growth [2] of 15.2% and a growth [3] of 10.8%. It also gave a growth [4] of 23.3%, a growth [5] of 39.6% and a growth [6] of 30.9%. For the same molecule, the growth [7] was 13.1%, the growth [8] was 20.4% and the growth [10] was 27.2%.
In the case of `C[C@]12O[C@H](C[C@]1(O)CO)n1c3ccccc3c3c4c(c5c6ccccc6n2c5c31)CNC4=O`, the growth [1] was 3.57% (active), the growth [2] was 4.93% (active) and the growth [3] was -85.3% (active). The growth [4] was -44.2% (active), the growth [5] was -90.2% (active) and the growth [6] was -45.5% (active). The growth [7] was -83.8% (active), the growth [8] was -96.6% (active) and the growth [9] was -77.2% (active). The growth [10] was -56.4% (active).
For `CCN(CC)CCN1C(=O)c2cccc3c(-c4ccc5c(c4)ncn5C4CCCCC4)ccc(c23)C1=O`, the growth [1] was 28.4%, the growth [2] was -14.2% (active) and the growth [3] was -74.5% (active). The growth [4] was 11.8%, the growth [5] was -11.4% (active) and the growth [6] was 39.9%. For the same molecule, the growth [7] was -41.7% (active), the growth [8] was -76.2% (active) and the growth [9] was -15% (active). For the same molecule, the growth [10] was -62.8% (active).
In the case of `CNC(=O)c1cc(Oc2ccc3nc(NC(=O)Nc4ccc(Cl)c(C(F)(F)F)c4)sc3c2)ccn1`, the growth [1] was 19.2%, the growth [2] was 47.2% and the growth [3] was -21.1% (active). The growth [4] was 4.76% (active), the growth [5] was -19.4% (active) and the growth [6] was 21.9%. The growth [7] was -10.9% (active), the growth [8] was -2.86% (active) and the growth [9] was 61.4%. For the same molecule, the growth [10] was -10.4% (active).
`C=CC(=O)N1CCC(Oc2cc3c(Nc4ccc(Cl)c(Cl)c4F)ncnc3cc2OC)CC1` was tested, and the growth [1] was 24.2%, the growth [2] was 12.6% and the growth [3] was 60.9%. For the same molecule, the growth [4] was 17.3%, the growth [5] was -46.6% (active) and the growth [6] was 8.38% (active). The growth [7] was 15.9%, the growth [8] was -8.55% (active) and the growth [9] was 24.4%. For the same molecule, the growth [10] was 28.8%.
Work on `CC(=O)O[C@]1(C)C[C@H](O)[C@]2(O)C=CO[C@H](O[C@@H]3O[C@H](CO)[C@@H](O)[C@H](O)[C@H]3O)[C@@H]21` yielded a growth [1] of 102%, a growth [2] of 97.3% and a growth [3] of 97.5%. It also gave a growth [4] of 98.5%, a growth [5] of 109% and a growth [6] of 94.3%. It also gave a growth [7] of 90.9%, a growth [8] of 97.5% and a growth [9] of 109%. For the same molecule, the growth [10] was 98.6%.
`COc1cc(Nc2ncc3c(n2)-c2ccc(Cl)cc2C(c2c(F)cccc2OC)=NC3)ccc1C(=O)O` gave a growth [1] of 78.4%, a growth [2] of 44.9% and a growth [3] of 72.4%. It also gave a growth [4] of 69.6%, a growth [5] of 95% and a growth [6] of 73%. It also gave a growth [7] of 64.6%, a growth [8] of 56.6% and a growth [9] of 80.8%. It also gave a growth [10] of 62.8%.
Molecule `CNC(=O)CN1CCC(Oc2cc3c(Nc4cccc(Cl)c4F)ncnc3cc2OC)CC1` has a growth [1] of 44.9%, a growth [2] of 60.9% and a growth [3] of 91.1%. The growth [4] was 43.6%, the growth [5] was 24% and the growth [6] was 51%. It also gave a growth [7] of 76.1%, a growth [8] of 72.8% and a growth [9] of 74.4%. It also gave a growth [10] of 84.1%.
